Out of some 410,000 compounds screened, about 18,000 (4.4%) were called active. About 7% were inconclusive and are not listed. Cut-off read from the data, not from the text of the source: active = activity change below about -60%; inconclusive = no clear call, values can overlap the other calls; inactive = above about -39%. Shown is part of a subset that was picked to be rich in actives.
% is set by controls: 0 for no effect and ±100 for the full control effect.

The assay can be described thus: qHTS Assay for inhibitors of the human cytomegalovirus (HCMV). Particulars: HFF cells, HCMV-luciferase reporter, 72 h; at 57.5 µM; hits give low values. The source says:
NCGC Assay Overview: Infection with human cytomegalovirus (HCMV) continues to pose significant threats for pregnant women and immunocompromised hosts. HCMV causes serious morbidity and mortality in transplant recipients, and congenital HCMV is the leading infectious cause of mental retardation and deafness in children. In the 1990s, the annual costs associated with the disease burden of congenital CMV were estimated at around $2 billion. A HCMV vaccine is not available yet and HCMV therapies result in intolerable side effects and emergence of drug resistant viruses. […] Towards this goal we have developed and characterized a luciferase HCMV reporter that was initially used in 96 well plates and then optimized to 1536-well plates for utilization in screening of the MLSMR collection, the NGCG diversity collection and the NCGC Pharmaceutical Collection of approved and investigational drugs.
NCGC Assay Protocol Summary:
This is a cell-based assay for HCMV inhibition in HFFs cells. The screening used 2 compound doses and the HCMV-luciferase at MOI of 1 PFU/cell. Cells were treated and infected with HCMV. At 72 h post infection cell lysates were collected and luciferase activity was determined using the Glomax-Multi + Detection System (Promega, Madison, WI). Data were normalized to the controls for basal activity (buffer only) and known HCMV inhibitors Salinmoycin.
1536-well assay protocol for the assay:
(1) Add 3 ul CMV/HFF cell culture. 1000 cells/well in DMEM nirmal media.
(2) Incubate 16 hr at 37C.
(3) Add 23 nl control compound, 10uM of Salinomycin.
(4) Add 23 nl compounds in DMSO solution.
(5) Add 3 ul CMV suspension. Final 1 puf/ul, Virus stock 2000pfu/ul
(6) Incubate 72 hrs at 37C.
(7) Add 4 ul OneGlo Luc Reagent.
(8) Incubate 5 min at room temperature.
Turning to `Cc1c(Cl)cccc1-c1ccc(CNCCCSc2nnnn2C)o1`, the activity change, negative = inhibition was -0.502% (inactive). Regarding `CCc1c(C)nc2c(-c3ccccc3)c(C)nn2c1Nc1ccc(NC(C)=O)cc1`, the activity change, negative = inhibition was -66.5% (active). With `Cc1cc2n(n1)C(c1cc(C(C)(C)C)c(O)cc1O)Nc1ccccc1-2` (stereo not given), the activity change, negative = inhibition was -23.1% (inactive).

For `CCOc1ccc(-n2c(SCC(=O)NCc3ccccc3)nc3n[nH]c(C)c3c2=N)cc1`, the activity change, negative = inhibition was 35.6% (inactive). With `C/C(=N\NC(=O)c1cccnc1)c1ccc(-n2ccnc2)cc1`, the activity change, negative = inhibition is -16.6% (inactive).

Turning to `COc1ccc(/C=C2/C(=O)N(c3ccccc3)N=C2C)c(OC)c1`, the activity change, negative = inhibition is 67.9% (inactive). For `CCOc1ccc(-c2cc(C)[n+](CCN(CC)CC)c(-c3ccc(OCC)cc3)c2)cc1`, the activity change, negative = inhibition is -97.6% (active). Take `COc1ccc(OCCCn2c(C3CC(=O)N(c4ccc(F)cc4)C3)nc3ccccc32)cc1` (stereo not given): the activity change, negative = inhibition is -13% (inactive). Regarding `CC(=O)N1Cc2cc(C(=O)NCc3cccc(F)c3)nc(-c3cccc(C4=CCCCC4)c3)c2[C@H]1CCO`, the activity change, negative = inhibition was 3.64% (inactive). For the compound `Cc1oc2ccc(O)c(CN3CCOCC3)c2c1C(=O)Nc1cccc(Cl)c1C`, the activity change, negative = inhibition is 0.476% (inactive).

For the compound `CCc1ccc(Sc2cc(C(=O)NCCCOC(C)C)c3ccccc3n2)cc1`, the activity change, negative = inhibition is -34.7% (inactive). On to `Cc1nnc2n1N=C(c1ccc3c(c1)NC(=O)CO3)CS2`, for which the activity change, negative = inhibition is 58.6% (inactive).

Regarding `CCCNC(=O)c1ccc(Cn2c(SCC(N)=O)nc3ccccc3c2=O)cc1`, the activity change, negative = inhibition is 4.58% (inactive). Turning to `COc1cccc(C(=O)N2CCC(n3nccc3NC(=O)C3CCOC3)CC2)c1` (stereo not given), the activity change, negative = inhibition was -18.9% (inactive). For the compound `CCOC(=O)c1ccc(NC(=O)C2CCN(S(=O)(=O)c3ccc4c(c3)CCCC(=O)N4)CC2)cc1`, the activity change, negative = inhibition was -34.6% (inactive).

Consider `CCc1ccc(NC(=O)CCS(=O)(=O)c2cc3c(cc2Cl)NC(=O)CO3)cc1`, for which the activity change, negative = inhibition was 4.24% (inactive).

As for `COc1cccc(CNC(=O)Cn2c(=O)c3cccn3c3ccc(F)cc32)c1OC`, the activity change, negative = inhibition is 44.7% (inactive). As to `CCCCNC(=O)C1CCCN(c2nnc(C)c3c(C)n(-c4ccc(Cl)cc4)nc23)C1` (stereo not given), the activity change, negative = inhibition is -6.23% (inactive).

`Cc1nnc(NCc2ccccc2)c2c1nnn2Cc1ccc(F)cc1`: the activity change, negative = inhibition was -5.95% (inactive). In the case of `Cc1cc(C)n(CCC(=O)N2CCN(S(=O)(=O)c3ccc(C)c(C)c3)CC2)n1`, the activity change, negative = inhibition is -15.9% (inactive).

Regarding `COc1cccc(N2CCN(S(=O)(=O)c3ccc4c(c3)CCCN4C(C)=O)CC2)c1`, the activity change, negative = inhibition was -9.24% (inactive).

On to `CCOc1cccc(=NC2CCCCC2)c2c(C)[nH]c(C)c12`, for which the activity change, negative = inhibition is -110% (active). `COCCn1c(CN2CCC(Cc3ccccc3)CC2)nc2c1c(=O)n(C)c(=O)n2C`: the activity change, negative = inhibition is -64.7% (active). Turning to `CCCCN1CCNC1=S`, the activity change, negative = inhibition is 47% (inactive).

In the case of `Cc1c(CNC2CCCCC2)c(C(=O)O)c(C)n1Cc1cccc(Cl)c1`, the activity change, negative = inhibition is -85.4% (active).

The values are drawn from PubChem BioAssay AID1259415 (National Center for Advancing Translational Sciences (NCATS), 2018).
